Screening results as filed in PubChem BioAssay.
HCV inhibitor: HCV inhibition; Huh7.5.1 HCVcc-Cre infection, luciferase reporter, 44 h; Potency, µM (series often up to 41.8 µM), for the others: at the highest dose activity change, negative = inhibition, usual class: inhibitors; hit rate 3.4% among 340,000; active means well fitted inhibition curve with a large enough effect; inconclusive means small, poorly fitted or top-dose-only effect, or another doubt; inactive means no such curve, though single readings can be large or run the other way; further: potency means the concentration at half of the fitted maximal effect
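Antiviral activity was scored by luciferase reporter output from cells infected with HCVcc-Cre (~0.5 moi) in presence of compound, 44 h infection period, cells seeded 1,000/well 4 h prior.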
Vaccinia Venus: vaccinia inhibition (Venus reporter). Vaccinia virus Venus reporter expression, fluorescence. Potency, µM (series often up to 36.5 µM), for inactives: at the top dose activity change, negative = inhibition, actives largely listed as inhibitors. hit rate 0.46% among 330,000; calls by dose curve; tested in A549 cells; further: potency means the concentration at half of the fitted maximal effect; nearly all actives have a fitted effect of over 30% in size
Vaccinia mCherry: vaccinia inhibition (mCherry reporter); hit rate 0.63% among 310,000; Vaccinia virus mCherry reporter infection, fluorescence; Potency, µM (top dose mostly 36.5 µM), for the others: top-dose activity change, negative = inhibition, hits mostly inhibitors; AID 720579; calls by dose curve; tested in A549 cells; further: potency means the concentration at half of the fitted maximal effect; nearly all actives have a fitted effect of over 35% in size
MARV entry inh: inhibitors of Marburg virus binding or cell entry; hit rate 1.8% among 300,000; Potency, µM (series often up to 37.8 µM), for inactives: at the highest dose activity change, negative = inhibition, actives largely listed as inhibitors; Marburg virus pseudotyped entry inhibition, cell reporter; calls by dose curve; tested in HEK293 cells; further: potency means the concentration at half of the fitted maximal effect
HCMV antiviral: inhibitors of human cytomegalovirus | HFF cells, HCMV-luciferase reporter, 72 h; hits give low values | activity change, negative = inhibition, % at 57.5 µM | hit rate 4.5% among 410,000 | AID 1259415; in the data active means activity change below about -60%; inconclusive means no clear call, values can overlap the other calls; inactive means above about -39%
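Two compound doses tested in HFFs infected with HCMV-luciferase, MOI 1 PFU/cell, 72 h at 37C. Lysate luminescence read with OneGlo; data normalized against buffer-only and 10uM Salinomycin inhibitor controls.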
LASV entry inh: blocks Lassa virus binding to or entry into cells | Lassa virus pseudotype entry inhibition, cell reporter | Potency, µM (highest dose often 37.9 µM), without a hit: top-dose activity change, negative = inhibition, hits mostly inhibitors | hit rate 1.2% among 300,000; calls by dose curve; tested in HEK293 cells; further: potency means the concentration at half of the fitted maximal effect; nearly all actives have a fitted effect of over 50% in size
Numbers without * were called inactive; i = inactive; ? = inconclusive; nt = no result shown; ! = a repeat was not active; [ ] = dose if it differs, or a comment. Only some compounds are listed: those with a hit (about 7.8% of all), similar ones and a draw of the others. On the % scale 0 is the no-effect control and ±100 the full control effect.

SMILES	HCV inhibitor	Vaccinia Venus	Vaccinia mCherry	MARV entry inh	HCMV antiviral	LASV entry inh
COc1ccc(C(=O)O/N=C/c2c(C(F)(F)F)nn(C)c2SCc2ccccc2Cl)cc1	?	nt	nt	?	-82.1*	?
CCOC(=O)c1c(-c2ccccc2)oc2ccc(N(C(C)=O)S(=O)(=O)c3cc(C)ccc3C)cc12	nt	-18.2%	-29.5%	-11.9%[46.1 µM]	-106.0*	-10.8%[46.1 µM]
O=C(COC(=O)C1(c2ccccc2F)CCCC1)NCc1ccc2c(c1)OCO2	?	-15.7%	-26.5%	-7.1%	-60.0*	?
Cc1sc2ncn(CC(=O)NCCCC(=O)Nc3ccc(C(C)C)cc3)c(=O)c2c1C	-13.4%	-4.5%	-12.9%	?	-75.9*	?
Cc1ccc(C)c(NC(=O)CN(C)C(=O)c2cccc(S(=O)(=O)N3CCCC3)c2)c1	-3.3%	-4.0%	-13.4%	6.1%	-17.4	10.8%[46.1 µM]
C=CCNC(=O)C(=O)Nc1ccc2c(c1)N(S(=O)(=O)c1cccs1)CCC2	?	?	?	?	-8.5	8.91µM*
CCCCN(CCCC)S(=O)(=O)c1ccc(NC(=O)c2ccc([N+](=O)[O-])cc2Cl)cc1	?	?	?	?	-78.5*	?
COc1cccc(C2(CC(=O)N3CCC(c4nc5ccccc5o4)CC3)CC(=O)N(C)C2=O)c1 (centres undefined)	nt	-11.3%	-17.2%	nt	nt	nt
COC(=O)Cc1nnn2c1[C@H](C)[C@H](c1cccc(OC)c1OC)OCC2	nt	nt	nt	nt	26.6	nt
CCCCCCCCCCCCCCCC[N+](C)(C)CCl	12.0%	?	-17.5%	14.8%	?	6.5%
Cc1ccc(C(=O)N/C(=C\c2ccc(Cl)cc2)C(=O)NC2CCCCC2)cc1	nt	?	?	nt	-97.6*	-8.7%[46.1 µM]
CCOC(=O)c1c(NC(=O)c2cc(=O)c3cc(C)ccc3o2)sc2c1CCCC2	nt	10.0%	-9.8%	1.9%[46.1 µM]	-6.8	?
CC(=O)C(Sc1ccc2nnc(-c3ccncc3)n2n1)C(C)=O	-2.9%	-10.6%	5.0%	nt	-62.4*	nt
COc1ccc(NC(=O)Cn2c(=O)oc3cc(S(=O)(=O)N4CCCCCC4)ccc32)cc1OC	nt	-20.0%	-19.4%	nt	-10.6	?
O=C1NC(Cc2ccccc2)c2nc3ccc(Cl)cc3c(=O)n2-c2cc3ccccc3cc21 (centres undefined)	nt	-22.0%	i	nt	-0.3	nt
C[C@@H]1CC[C@H]2C(=O)N(Cc3ccc(Cl)cc3)C[C@H](O)CN2[C@@H]1c1ccc(Br)cc1	nt	nt	nt	29.1%[14.2 µM]	nt	nt
NC[C@H](O)C1CCCCCCC1	nt	nt	nt	-36.0%	nt	nt
Cc1ccc(COC(=O)c2cc(S(=O)(=O)N3CCCCC3)ccc2N2CCOCC2)cc1	?	-6.3%	-9.9%	?	-27.3	7.08µM*
CN(CC(O)COc1ccccc1F)C1CCCCC1 (centres undefined)	1.6%	-13.3%	-2.0%	?	10.9	4.5%[46.1 µM]
Cc1c(C(=O)NCc2ccccc2C(F)(F)F)sc(=O)n1Cc1ccccc1C#N	nt	-0.8%	i	nt	-62.3*	nt
Cc1cc(C)c(CN2CCC(CO)(CCOc3ccccc3)CC2)cc1C	?	-21.2%	-8.0%	11.2µM*	-6.8	?
Cc1ccc(C(=O)c2cc([N+](=O)[O-])ccc2N2CC(C)OC(C)C2)cc1 (centres undefined)	-20.4%	nt	nt	nt	-14.7	nt
CCCSCCCNC(=O)Cn1c(-c2cccs2)cc2ccccc21	nt	-4.2%	-6.0%	nt	-9.2	1.1%[46.1 µM]
O=C(CN1C(=O)CSc2ccc(S(=O)(=O)N3CCCC3)cc21)Nc1cccc(Cl)c1	nt	-13.7%	-8.3%	nt	-9.6	-1.9%[46.1 µM]
COc1ccc(/C=C/C(=O)c2cc(F)ccc2OC(=O)c2ccccc2OC)cc1OC	?	?	?	?	-97.4*	?
SMILES	HCV inhibitor	Vaccinia Venus	Vaccinia mCherry	MARV entry inh	HCMV antiviral	LASV entry inh
CCOC(=O)c1c(-c2ccccc2)oc2ccc(OCC(O)CNCCN(C)C)cc12 (centres undefined)	?	?	11.2µM*	?	-8.3	?
O=C1N(Cc2ccccc2C(F)(F)F)c2ccccc2[C@@]12O[C@H](COc1ccccc1)CC1=C2CCC1	nt	nt	nt	-23.5%[14.2 µM]	nt	nt
CCOc1ccccc1NC(=O)c1ccccc1-c1nc(-c2ccccc2OC)no1	11.2µM*	-17.8%	nt	?	30.3	?
Cc1cccc(COc2ccc(/C(O)=C3\C(=O)C(=O)N(CCN(C)C)[C@H]3c3ccncc3)cc2)c1	nt	nt	nt	8.1%	nt	nt
COc1ccc(Cl)cc1NC(=S)NCCC(c1ccccc1)c1ccccc1	?	-21.1%	-26.7%	-19.0%	-18.9	-1.0%
CC(=O)N(/N=C/c1ccc([N+](=O)[O-])o1)c1nc2ccccc2c(=O)n1-c1ccccc1	-24.4%	nt	nt	nt	-63.7*	nt
COC(=O)c1ccc(Cl)cc1NC(=O)Nc1nnc(N(C)Cc2ccccc2)s1	nt	2.0%	-7.8%	-1.4%[46.1 µM]	-5.1	-3.9%[46.1 µM]
COc1cc(C(=O)Nc2nonc2-c2ccc(C)c(C)c2)cc(OC)c1OC	nt	-3.8%	-9.5%	8.0%[46.1 µM]	-20.6	6.1%[46.1 µM]
CC(C)c1ccc(/C=C/C(=O)NC(=S)NN2CCOCC2)cc1	3.8%	nt	nt	nt	-98.0*	nt
COc1ccc(/C=C/C(=O)c2cc(Br)ccc2OC(=O)c2ccco2)cc1OC	9.0%	6.2%	i	5.8µM*!	20.6	?
Cc1noc(C)c1S(=O)(=O)N(CC(=O)Nc1ccc(F)cc1F)c1ccc(C(C)C)cc1	nt	-14.3%	-18.8%	?	16.9	14.1%[46.1 µM]
COc1ccc2c(c1)O[C@@H](c1ccc3c(c1)OCO3)[C@H](OC(=O)NCCOc1ccccc1)C2=O	nt	nt	nt	45.1%[14.2 µM]	nt	nt
CCCN(CCC)C(=O)CSc1nnc2cc(C)c3cc(C)cc(C)c3n12	nt	-5.4%	-9.7%	13.6%[46.1 µM]	?	0.4%[46.1 µM]
CC(C)Oc1cc(F)ccc1-c1cc(C(=O)Nc2cccc(C(F)(F)F)c2)[nH]n1	nt	-24.1%	10.6%	nt	-63.9*	nt
O=C(OCc1cccc(Cl)c1)c1cc([N+](=O)[O-])ccc1N1CCOCC1	10µM*	?	?	?	0.1	?
COC(=O)c1sc(=S)n(-c2cc(F)ccc2F)c1N	3.6%	nt	nt	-2.9%	-105.9*	-6.3%
CCOc1ccc(C2C(C(N)=O)=C(C)Nc3nc(SCc4ccccc4)nn32)cc1 (centres undefined)	nt	-1.9%	-3.6%	-2.9%[46.1 µM]	3.7	?
Cc1cc(-c2ccc(S(=O)(=O)N3CCN(c4ccc(Cl)cc4)CC3)s2)on1	nt	-20.4%	-3.0%	nt	0.0	2.5%[46.1 µM]
Cc1nc(NC(=O)c2ccc(OCC(C)C)cc2)sc1Cc1ccc2c(c1)OCO2	14.1µM*	-28.3%	i	nt	?	nt
O=C(N/N=C/c1c(O)ccc2ccccc12)c1[nH]ncc1Br	?	?	2.51µM*	?	-98.6*	16.4µM*
CCn1c(=O)cc(SCC(=O)Nc2ccc(C)cn2)c2ccccc21	?	10µM*	?	nt	-94.6*	nt
COc1ccc(C(NC(=O)c2cccnc2)c2cc(Cl)c3cccnc3c2O)cc1OC (centres undefined)	8.91µM*	?	-10.7%[1.46 µM]	7.08µM*	-97.2*	15.8µM*
COc1ccccc1-c1c(C)nn2c(N)c(-c3ccccc3)cnc12	?	-21.0%	i	?	-81.7*	-8.5%[46.1 µM]
O=C(Nc1cc(Cl)ccc1Cl)c1cc(S(=O)(=O)NCCc2ccccc2)ccc1F	nt	-1.8%	-6.4%	nt	-14.7	5.7%[46.1 µM]
